The nature of experiment [1]: NCI Yeast Anticancer Drug Screen. Data for the rad50 strain (AID 155).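 Note: 0% = growth of vehicle-only cultures of the same strain.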 As to conditions: S. cerevisiae rad50 strain growth inhibition, hits give high values. The gist of the method:
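Genetically altered yeast (DNA repair pathway); compound treatment; growth inhibition vs vehicle ctrl.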

Experiment [2] can be described thus: NCI Yeast Anticancer Drug Screen. Data for the mec2-1 strain (AID 157). As to conditions: S. cerevisiae mec2-1 strain, hits give high values. The gist of the method: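 Test agents were screened against the mec2-1 yeast strain, with defined DNA repair or cell cycle alteration. Growth was scored as inhibition against vehicle-only controls.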
Experiment [3] is described as follows: NCI Yeast Anticancer Drug Screen. Data for the sgs1 mgt1 strain (AID 161).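 Note: 0% = growth of cultures given vehicle only.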 Conditions: S. cerevisiae sgs1 mgt1 strain, hits give high values. The gist of the method: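 Genetically altered yeast, compound exposure, growth inhibition relative to vehicle.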
A short description of experiment [4]: NCI Yeast Anticancer Drug Screen. Data for the cln2 rad14 strain (AID 165).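 Note: 0% = growth equal to vehicle treated cultures.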 Conditions: S. cerevisiae cln2 rad14 strain, hits give high values. The gist of the method: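 Growth of compound-exposed yeast (cln2 rad14 genotype) measured and expressed as inhibition relative to vehicle.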
Experiment [5] is described as follows: NCI Yeast Anticancer Drug Screen. Data for the bub3 strain (AID 167). Conditions: S. cerevisiae bub3 mutant strain, hits give high values. The gist of the method: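 Yeast carrying a defined mutation is treated with each compound, and growth is compared with that of vehicle-exposed cells to give inhibition.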
Experiment [6] can be described thus: NCI Yeast Anticancer Drug Screen. Data for the mlh1 rad18 strain (AID 175). Conditions: S. cerevisiae mlh1 rad18 strain growth inhibition, hits give high values. The gist of the method: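 In this whole-cell yeast screen, a strain with altered DNA damage repair is challenged with compound, and its growth is measured against matched vehicle-treated controls.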
The mark [7] stands for this setting: at 5.0 µM (retest, dose inferred, filed as 0.5).
Setting [8] is: at 50.0 µM (retest, dose inferred, filed as 5.0).

Each structure is given as a SMILES string. About 79,000 compounds went through this panel and 15% of them were active in at least one assay; those are over-represented in the sample as a whole. A number with no mark means an inactive call. Active and inactive are the calls of the source. Cut-off read from the data, not from the text of the source: active = growth inhibition above about 70%; inactive = the rest.

Turning to `Cc1ccccc1C1c2c(C)cccc2C(=O)CC1CC(=O)O` (stereo not given), the growth inhibition is 4% in experiment [1] (setting [7]); 60% in experiment [1] (setting [8]); 58% in experiment [1] (at 50.0 µM); 1% in experiment [2] (setting [7]); 72% (active) in experiment [2] (setting [8]); 81.5% (active) in experiment [2] (at 50.0 µM). Moreover, the growth inhibition in experiment [3] (setting [7]) was -1%; in experiment [3] (setting [8]), 75% (active); in experiment [3] (at 50.0 µM) it was 82.3% (active); in experiment [4] (setting [7]), -41%; in experiment [4] (setting [8]), 70% (active); in experiment [4] (at 50.0 µM), 13.3%. Further, the growth inhibition in experiment [5] (setting [7]) was 6%; in experiment [5] (setting [8]), 67%; in experiment [5] (at 50.0 µM), 70% (active); in experiment [6] (setting [7]), 8%; in experiment [6] (setting [8]), 83% (active); in experiment [6] (at 50.0 µM) it was 81.6% (active).
`c1cc[c]([Sn]([O]c2cccc3cccnc23)([c]2ccccc2)[c]2ccccc2)cc1`: the growth inhibition in experiment [1] (setting [7]) is 99% (active); in experiment [1] (setting [8]), 21%; in experiment [1] (at 50.0 µM), 89.5% (active); in experiment [2] (setting [7]), 100% (active); in experiment [2] (setting [8]), 10%; in experiment [2] (at 50.0 µM), 92.2% (active). Further, the growth inhibition in experiment [3] (setting [7]) is 100% (active); in experiment [3] (setting [8]), 30%; in experiment [3] (at 50.0 µM), 89.6% (active); in experiment [4] (setting [7]), 99% (active); in experiment [4] (setting [8]), 11%; in experiment [4] (at 50.0 µM), 85.8% (active). In addition, the growth inhibition was 99% (active) in experiment [5] (setting [7]); 63% in experiment [5] (setting [8]); 90.8% (active) in experiment [5] (at 50.0 µM); 100% (active) in experiment [6] (setting [7]); 14% in experiment [6] (setting [8]); 93% (active) in experiment [6] (at 50.0 µM).
In the case of `CCN(CC)CCNc1c2ccccc2nc2cccc([N+](=O)[O-])c12`, the growth inhibition in experiment [1] (setting [7]) is 88% (active); in experiment [1] (setting [8]), 97% (active); in experiment [1] (at 50.0 µM), 68.2%; in experiment [2] (setting [7]) it was 95% (active); in experiment [2] (setting [8]), 99% (active); in experiment [2] (at 50.0 µM), 61.4%. In addition, the growth inhibition in experiment [3] (setting [7]) is 94% (active); in experiment [3] (setting [8]), 99% (active); in experiment [3] (at 50.0 µM), 55%; in experiment [4] (setting [7]), 85% (active); in experiment [4] (setting [8]), 98% (active); in experiment [4] (at 50.0 µM), 86.5% (active). For the same compound, the growth inhibition is 93% (active) in experiment [5] (setting [7]); 99% (active) in experiment [5] (setting [8]); 2.85% in experiment [5] (at 50.0 µM); 92% (active) in experiment [6] (setting [7]); 97% (active) in experiment [6] (setting [8]); 62.9% in experiment [6] (at 50.0 µM).
For `CCOC(=O)C(/C=N\C(=S)Nc1ccc(Cl)c(Cl)c1)=C(/O)c1ccccc1`, the growth inhibition was 2% in experiment [1] (setting [7]); 58% in experiment [1] (setting [8]); 83.3% (active) in experiment [1] (at 50.0 µM); -3% in experiment [2] (setting [7]); 45% in experiment [2] (setting [8]); 69% in experiment [2] (at 50.0 µM). Besides, the growth inhibition in experiment [3] (setting [7]) is 11%; in experiment [3] (setting [8]), 38%; in experiment [3] (at 50.0 µM), 75.5% (active); in experiment [4] (setting [7]), -8%; in experiment [4] (setting [8]), 45%; in experiment [4] (at 50.0 µM) it was 78.6% (active). For the same compound, the growth inhibition was 12% in experiment [5] (setting [7]); 35% in experiment [5] (setting [8]); 78.4% (active) in experiment [5] (at 50.0 µM); -9% in experiment [6] (setting [7]); 49% in experiment [6] (setting [8]); 81.2% (active) in experiment [6] (at 50.0 µM).
As for `CC(C)N1C(=O)c2ccccc2S1(Cl)c1ccccc1` (stereo not given), the growth inhibition in experiment [1] (setting [7]) is 2%; in experiment [1] (setting [8]), 0%; in experiment [1] (at 50.0 µM), 97.5% (active); in experiment [2] (setting [7]), -6%; in experiment [2] (setting [8]) it was 6%; in experiment [2] (at 50.0 µM) it was 96.8% (active). Also, the growth inhibition in experiment [3] (setting [7]) is 4%; in experiment [3] (setting [8]) it was -3%; in experiment [3] (at 50.0 µM) it was 94.5% (active); in experiment [4] (setting [7]), -2%; in experiment [4] (setting [8]), 2%; in experiment [4] (at 50.0 µM), 88.2% (active). Besides, the growth inhibition in experiment [5] (setting [7]) is -7%; in experiment [5] (setting [8]), -6%; in experiment [5] (at 50.0 µM) it was 98.5% (active); in experiment [6] (setting [7]), -2%; in experiment [6] (setting [8]), 4%; in experiment [6] (at 50.0 µM), 98.3% (active).
With `CC(=O)OC1CCC2(C)C(C1)C(OC(C)=O)CC1C3CCC(c4cccc(=O)o4)C3(C)CCC12` (stereo not given), the growth inhibition was 2% in experiment [1] (setting [7]); 64% in experiment [1] (setting [8]); 85.1% (active) in experiment [1] (at 50.0 µM); 11% in experiment [2] (setting [7]); 84% (active) in experiment [2] (setting [8]); 86.7% (active) in experiment [2] (at 50.0 µM). Further, the growth inhibition in experiment [3] (setting [7]) was 17%; in experiment [3] (setting [8]), 72% (active); in experiment [3] (at 50.0 µM) it was 84.8% (active); in experiment [4] (setting [7]) it was 5%; in experiment [4] (setting [8]) it was 76% (active); in experiment [4] (at 50.0 µM), 84.9% (active). The growth inhibition is -2% in experiment [5] (setting [7]); 79% (active) in experiment [5] (setting [8]); 81.2% (active) in experiment [5] (at 50.0 µM); -6% in experiment [6] (setting [7]); 66% in experiment [6] (setting [8]); 85% (active) in experiment [6] (at 50.0 µM).
In the case of `CC1(C(Cl)(Cl)Cl)C=CC(=NO)C=C1` (stereo not given), the growth inhibition in experiment [1] (setting [7]) is 1%; in experiment [1] (setting [8]) it was 28%; in experiment [1] (at 50.0 µM) it was 65.8%; in experiment [2] (setting [7]), 2%; in experiment [2] (setting [8]), 34%; in experiment [2] (at 50.0 µM), 21.4%. Besides, the growth inhibition is 1% in experiment [3] (setting [7]); 44% in experiment [3] (setting [8]); 70.8% (active) in experiment [3] (at 50.0 µM); 3% in experiment [4] (setting [7]); 26% in experiment [4] (setting [8]); 30.1% in experiment [4] (at 50.0 µM). Also, the growth inhibition in experiment [5] (setting [7]) is -4%; in experiment [5] (setting [8]), 29%; in experiment [5] (at 50.0 µM), 18.7%; in experiment [6] (setting [7]) it was -4%; in experiment [6] (setting [8]) it was 34%; in experiment [6] (at 50.0 µM), 54.1%.
As to `CC(=O)Nc1c(Cl)ccc2c1Cc1cc([N+](=O)[O-])ccc1-2`, the growth inhibition is 19% in experiment [1] (setting [7]); 92% (active) in experiment [1] (setting [8]); 91% (active) in experiment [1] (at 50.0 µM); 2% in experiment [2] (setting [7]); 19% in experiment [2] (setting [8]); 45.8% in experiment [2] (at 50.0 µM). Moreover, the growth inhibition in experiment [3] (setting [7]) is 6%; in experiment [3] (setting [8]) it was -39%; in experiment [3] (at 50.0 µM), 49.5%; in experiment [4] (setting [7]), -3%; in experiment [4] (setting [8]), 44%; in experiment [4] (at 50.0 µM) it was 47.9%. The growth inhibition in experiment [5] (setting [7]) was -7%; in experiment [5] (setting [8]), 10%; in experiment [5] (at 50.0 µM) it was 10.7%; in experiment [6] (setting [7]), -9%; in experiment [6] (setting [8]), 66%; in experiment [6] (at 50.0 µM), 90.8% (active).
For the compound `Cn1c(=NCCc2ccccc2)oc2ccc(Cl)cc21`, the growth inhibition was -6% in experiment [1] (setting [7]); 17% in experiment [1] (setting [8]); 6.15% in experiment [1] (at 50.0 µM); -7% in experiment [2] (setting [7]); 9% in experiment [2] (setting [8]); 1.7% in experiment [2] (at 50.0 µM). The growth inhibition in experiment [3] (setting [7]) is -7%; in experiment [3] (setting [8]) it was 29%; in experiment [3] (at 50.0 µM) it was 30.3%; in experiment [4] (setting [7]), -4%; in experiment [4] (setting [8]) it was 16%; in experiment [4] (at 50.0 µM), 73% (active). Besides, the growth inhibition in experiment [5] (setting [7]) is 4%; in experiment [5] (setting [8]), 33%; in experiment [5] (at 50.0 µM) it was 18.6%; in experiment [6] (setting [7]), -3%; in experiment [6] (setting [8]), 25%; in experiment [6] (at 50.0 µM), 18.6%.
For the compound `Nc1ccc(-c2nc3ccccc3s2)cc1I`, the growth inhibition in experiment [1] (setting [7]) is 34%; in experiment [1] (setting [8]), 71% (active); in experiment [1] (at 50.0 µM) it was 84.3% (active); in experiment [2] (setting [7]), 20%; in experiment [2] (setting [8]) it was 74% (active); in experiment [2] (at 50.0 µM), 89.1% (active). Besides, the growth inhibition was 44% in experiment [3] (setting [7]); 88% (active) in experiment [3] (setting [8]); 87.3% (active) in experiment [3] (at 50.0 µM); 50% in experiment [4] (setting [7]); 68% in experiment [4] (setting [8]); 86.2% (active) in experiment [4] (at 50.0 µM). In addition, the growth inhibition in experiment [5] (setting [7]) was 53%; in experiment [5] (setting [8]) it was 95% (active); in experiment [5] (at 50.0 µM), 84.2% (active); in experiment [6] (setting [7]) it was 27%; in experiment [6] (setting [8]), 77% (active); in experiment [6] (at 50.0 µM) it was 84% (active).

(Values after PubChem BioAssay (NCI).)
